Counter-ions that a name gives are not always drawn. ± gives the standard deviation.
tested on: Jurkat; test: cell count relative to DMSO control (fraction of control); higher = more cells (less growth inhibition); conditions: 48 h

Structure (SMILES) | cell count
COc1ccc(C(CN(C)C)C2(O)CCCCC2)cc1 (stereo not given) [Venlafaxine·HCl] (concentration: 25 µM) | 0.498 ± 0.12
COc1cc2c(cc1OC)C1CC(=O)C(CC(C)C)CN1CC2 (stereo not given) [Tetrabenazine] (concentration: 25 µM) | 0.833 ± 0.093
O=[N+]([O-])O[C@H]1CO[C@H]2[C@@H]1OC[C@H]2O[N+](=O)[O-] [Isosorbide Dinitrate] (concentration: 25 µM) | 1.04 ± 0.081
Cl[C@H]1[C@H](Cl)[C@@H](Cl)[C@@H](Cl)[C@H](Cl)[C@H]1Cl [Lindane] (concentration: 25 µM) | 0.667 ± 0.091
COc1cc([C@@H]2c3cc4c(cc3[C@H](O)[C@H]3COC(=O)[C@H]23)OCO4)cc(OC)c1OC [Podofilox] (concentration: 25 nM) | 0.0355 ± 0.018
CN1C[C@H](C(=O)N[C@]2(C)O[C@@]3(O)[C@@H]4CCCN4C(=O)[C@H](Cc4ccccc4)N3C2=O)C[C@@H]2c3cccc4[nH]cc(c34)C[C@H]21 [Dihydroergotamine Mesylate] (concentration: 25 µM) | 0.297 ± 0.092
NCC(CC(=O)O)c1ccc(Cl)cc1 (stereo not given) [Baclofen] (concentration: 25 µM) | 0.555 ± 0.08
O=C1Nc2ccc(Cl)cc2C(c2ccccc2)=NC1O (stereo not given) [Oxazepam] (concentration: 25 µM) | 0.645 ± 0.05
COc1ccc2c(c1)[C@]13CCCC[C@@H]1[C@H](C2)N(C)CC3 [Dextromethorphan] (concentration: 25 µM) | 0.841 ± 0.024
CC(=O)O[C@H]1C[C@@H]2CC[C@@H]3[C@H](CC[C@@]4(C)[C@H]3C[C@H]([N+]3(C)CCCCC3)[C@@H]4OC(C)=O)[C@@]2(C)C[C@@H]1[N+]1(C)CCCCC1 [Pancuronium·2Br] (concentration: 25 µM) | 1.12 ± 0.09

Source: the supplement of paper PMC4709259
